Measured values taken from PubChem BioAssay (NCATS).
Inconclusive results are not listed. Where a call stands in place of a potency, no number is given. A number with no mark means an inactive call. Active and inactive are the calls of the source. Unless noted, calls follow the shape of the dose curve; as a rule, active = well fitted curve in the direction sought with a large enough effect; inconclusive = small, poorly fitted or top-dose-only effect, or another doubt; inactive = no such curve, though single readings can be large; an effect the other way counts as inactive or inconclusive.

How the values were obtained:
[1] = target: ATP-dependent 6-phosphofructokinase (Trypanosoma brucei brucei) (UniProt O15648); assay: qHTS Assay to Find Inhibitors of T. brucei phosphofructokinase: hit validation (AID 492961);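 also: luminescence reports ADP formed as PFK phosphorylates fructose-6-phosphate with ATP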
Sequence of ATP-dependent 6-phosphofructokinase (Trypanosoma brucei brucei) (O15648 whole entry, looked up): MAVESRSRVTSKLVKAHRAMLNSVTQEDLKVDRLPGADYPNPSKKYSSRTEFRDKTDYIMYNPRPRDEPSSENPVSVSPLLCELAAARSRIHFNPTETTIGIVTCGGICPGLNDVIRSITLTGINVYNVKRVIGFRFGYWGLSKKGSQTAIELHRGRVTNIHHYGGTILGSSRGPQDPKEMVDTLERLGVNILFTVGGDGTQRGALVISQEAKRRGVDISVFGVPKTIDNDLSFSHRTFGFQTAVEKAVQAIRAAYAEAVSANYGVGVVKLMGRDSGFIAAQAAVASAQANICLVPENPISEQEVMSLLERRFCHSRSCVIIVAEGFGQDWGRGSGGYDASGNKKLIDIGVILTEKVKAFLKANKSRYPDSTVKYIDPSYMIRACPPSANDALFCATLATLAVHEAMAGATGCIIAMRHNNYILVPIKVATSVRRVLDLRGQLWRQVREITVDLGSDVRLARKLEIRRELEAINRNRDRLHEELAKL
How it was run: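 In this biochemical qHTS validation, titrated compounds were tested against 1.25 nM PFK with 0.1 mM ATP and 0.5 mM F6P. Percent activity came from controls lacking or containing enzyme.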

[2] = target: Ubiquitin carboxyl-terminal hydrolase 1 (Homo sapiens) (UniProt O94782); assay: Inhibitors of USP1/UAF1: Pilot qHTS (AID 504865);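 also: rhodamine fluorescence freed from ubiquitin-rhodamine substrate followed over time; top concentration of the series differs between compounds; nearly all actives have a fitted effect of over 35% in size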
Sequence of Ubiquitin carboxyl-terminal hydrolase 1 (Homo sapiens) (O94782 whole entry, looked up): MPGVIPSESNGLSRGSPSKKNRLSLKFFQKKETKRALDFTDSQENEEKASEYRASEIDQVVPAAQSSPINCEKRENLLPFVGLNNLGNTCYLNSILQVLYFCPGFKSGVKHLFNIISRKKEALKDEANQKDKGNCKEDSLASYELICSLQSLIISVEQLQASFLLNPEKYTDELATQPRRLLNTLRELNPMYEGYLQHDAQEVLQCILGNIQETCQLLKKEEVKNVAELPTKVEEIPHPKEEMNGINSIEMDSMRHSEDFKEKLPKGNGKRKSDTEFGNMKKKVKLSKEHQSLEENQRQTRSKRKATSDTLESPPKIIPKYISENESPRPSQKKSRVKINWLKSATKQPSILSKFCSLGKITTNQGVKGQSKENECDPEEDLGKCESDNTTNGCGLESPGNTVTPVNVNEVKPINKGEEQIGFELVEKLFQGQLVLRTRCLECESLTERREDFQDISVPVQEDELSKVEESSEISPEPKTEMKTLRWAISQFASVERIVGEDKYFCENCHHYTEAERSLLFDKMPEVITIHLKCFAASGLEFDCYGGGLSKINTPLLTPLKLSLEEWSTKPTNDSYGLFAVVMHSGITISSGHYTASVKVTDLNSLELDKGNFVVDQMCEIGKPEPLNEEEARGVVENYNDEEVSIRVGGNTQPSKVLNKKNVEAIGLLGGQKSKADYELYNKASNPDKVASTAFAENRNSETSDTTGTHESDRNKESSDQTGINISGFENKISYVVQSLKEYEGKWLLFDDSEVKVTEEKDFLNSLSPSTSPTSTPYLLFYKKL
How it was run: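 Enzyme-free wells gave the negative control, while test wells held 1nM USP1/UAF1 preincubated with compound for 15 min at room temperature. Ub-Rho at 150nM final started the reaction, and fluorescence at 480/540 nm was recorded kinetically.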

[3] = target: Luciferin 4-monooxygenase (Photinus pyralis) (UniProt P08659); assay: Biochemical firefly luciferase enzyme assay for NPC (AID 624030); also: potency is read from the fitted curve at half-maximal effect; nearly all actives have a fitted effect of over 70% in size
Sequence of Luciferin 4-monooxygenase (Photinus pyralis) (P08659 whole entry, looked up): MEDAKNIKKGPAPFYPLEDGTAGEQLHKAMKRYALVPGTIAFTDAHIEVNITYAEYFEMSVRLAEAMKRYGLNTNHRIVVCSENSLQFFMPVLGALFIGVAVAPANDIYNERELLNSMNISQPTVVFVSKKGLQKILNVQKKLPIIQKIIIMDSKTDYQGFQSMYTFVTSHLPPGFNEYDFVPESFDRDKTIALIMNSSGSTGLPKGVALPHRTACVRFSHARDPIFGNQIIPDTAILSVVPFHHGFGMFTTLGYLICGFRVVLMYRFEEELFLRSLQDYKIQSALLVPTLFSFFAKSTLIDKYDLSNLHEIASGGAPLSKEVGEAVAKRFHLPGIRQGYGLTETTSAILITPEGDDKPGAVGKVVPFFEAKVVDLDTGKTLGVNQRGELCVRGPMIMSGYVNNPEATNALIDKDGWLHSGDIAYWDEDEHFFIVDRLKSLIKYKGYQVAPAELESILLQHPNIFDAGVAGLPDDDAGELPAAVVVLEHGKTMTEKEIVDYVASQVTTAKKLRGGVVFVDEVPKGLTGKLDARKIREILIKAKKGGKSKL
How it was run: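 Direct inhibition of firefly luciferase enzyme (10 nM final, 50 mM Tris Acetate) assessed by luminescence within 5 minutes. Percent activity scaled between DMSO and PTC124 positive control, with concentration-effect curves classified by fit quality and response.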

[4] = S16 Schwann cell viability assay (CellTiter-Glo assay) (AID 624031);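 also: cellular ATP luminescence as a viability measure; nearly all actives have a fitted effect of over 70% in size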
How it was run: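 Luminescent ATP read-out (CellTiter-Glo) after 24 h compound exposure of native S16 rat Schwann cells at 37 °C. Signals were normalized between cell-free wells and DMSO-treated cells, set as 0% activity.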

[5] = S16 Schwann cell PMP22 intronic element beta-lactamase assay (AID 624044; calls by dose curve; also: nearly all actives have a fitted effect of over 15% in size)
How it was run: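 Beta-lactamase reporter under a PMP22 intronic regulatory element in stable S16 rat Schwann cells; 24 h compound exposure. 460 nm blue signal normalized between DMSO (0%) and potassium clavulanate, with 535 nm FRET tracking viability; curves classed by r2 and response.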

[6] = target: Cytochrome P450 2C9 (Homo sapiens) (UniProt P11712); assay: Cytochrome P450 family 2 subfamily C member 9 (CYP2C9) small molecule antagonists: luciferase biochemical (cell-free) qHTS assay (AID 1645842; active = well fitted curve in the direction sought with a large enough effect in the repeat runs; an effect the other way counts as inactive or inconclusive; also: nearly all actives have a fitted effect of over 55% in size)
Sequence of Cytochrome P450 2C9 (Homo sapiens) (P11712 whole entry, looked up): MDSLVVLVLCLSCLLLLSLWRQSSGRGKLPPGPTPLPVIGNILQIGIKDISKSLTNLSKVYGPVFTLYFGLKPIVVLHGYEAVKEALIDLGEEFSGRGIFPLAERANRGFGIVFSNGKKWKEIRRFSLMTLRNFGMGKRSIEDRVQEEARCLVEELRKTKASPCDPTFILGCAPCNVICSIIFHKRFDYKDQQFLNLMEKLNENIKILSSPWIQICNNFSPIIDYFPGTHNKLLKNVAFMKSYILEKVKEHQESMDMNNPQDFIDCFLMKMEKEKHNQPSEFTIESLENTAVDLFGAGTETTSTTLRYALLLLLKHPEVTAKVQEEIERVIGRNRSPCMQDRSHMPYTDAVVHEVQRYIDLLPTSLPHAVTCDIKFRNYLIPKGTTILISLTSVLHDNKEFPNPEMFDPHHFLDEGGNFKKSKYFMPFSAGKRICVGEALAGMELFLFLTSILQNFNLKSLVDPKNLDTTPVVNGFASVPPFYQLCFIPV
How it was run: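 P450-Glo CYP2C9 system: proluciferin substrate with enzyme in mix containing 0.4% BSA, 10 min at room temperature, then NADPH regeneration solution added and incubated 1 h at 37C. Detection reagent stopped reaction; luminescence read after 20 min as RLU.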

[7] = NCATS anti-infectives library activity on HEK293 viability as a counter-qHTS vs the C. elegans viability qHTS (AID 1745854)
How it was run: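 CellTiter-Glo luminescence, read on a CCD imager, scored viability of HEK293 cells after 24 hr compound exposure at 37C. Library tested in several concentrations, 1:5 steps, up to 41.7 uM; digitonin served as control.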

[8] = target: Phospholipid hydroperoxide glutathione peroxidase GPX4 (Homo sapiens) (UniProt P36969); assay: Primary qHTS Assay for Inhibitors of Recombinant Selenoprotein Glutathione Peroxidase 4 (GPX4) (AID 1845192); also: nearly all actives have a fitted effect of over 65% in size
Sequence of Phospholipid hydroperoxide glutathione peroxidase GPX4 (Homo sapiens) (P36969 whole entry, looked up): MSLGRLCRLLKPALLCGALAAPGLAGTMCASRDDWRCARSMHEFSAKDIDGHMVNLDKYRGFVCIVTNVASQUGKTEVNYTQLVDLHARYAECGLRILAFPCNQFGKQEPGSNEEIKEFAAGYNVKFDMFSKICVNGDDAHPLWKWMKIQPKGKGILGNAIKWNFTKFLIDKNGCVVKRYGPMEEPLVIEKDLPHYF
How it was run: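 NADPH consumption followed by fluorescence at 340/450 nm, t=0 and after 15 min at room temperature. Reaction started with cumene hydroperoxide (0.5 mM final) after 30 min compound–GPX4 preincubation; final 200 nM GPX4, 100 nM GR, 1 mM GSH, 0.5 mM NADPH.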

[9] = qHTS profiling for inhibitors of Plasmodium falciparum proliferation (AID 504749); also: nearly all actives have a fitted effect of over 60% in size; settings: P. falciparum in erythrocytes, SYBR Green DNA, 72 h, at 28.7 µM (top of the series)
How it was run: (§1)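 In a 72 h erythrocytic culture (37 C, humidified, 5% CO2) at 2.5% hematocrit and 0.3% starting parasitemia, compounds were tested; SYBR Green I in detergent lysis buffer stained parasite DNA overnight.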

[10] = system: 3D7; assay: as above; settings: P. falciparum in erythrocytes, SYBR Green DNA, 72 h; series mostly up to 12.8 µM
How it was run: as §1

[11] = system: 7G8; assay: as above; settings: P. falciparum in erythrocytes, SYBR Green DNA, 72 h; series mostly up to 12.8 µM
How it was run: as §1

[12] = system: AA1029; assay: as above; settings: P. falciparum in erythrocytes, SYBR Green DNA, 72 h; series mostly up to 12.8 µM
How it was run: as §1

[13] = system: AS120; assay: as above; settings: P. falciparum in erythrocytes, SYBR Green DNA, 72 h; series mostly up to 12.8 µM
How it was run: as §1

[14] = system: ATS189; assay: as above; settings: P. falciparum in erythrocytes, SYBR Green DNA, 72 h; series mostly up to 12.8 µM
How it was run: as §1

[15] = system: C2A; assay: as above; settings: P. falciparum in erythrocytes, SYBR Green DNA, 72 h; series mostly up to 12.8 µM
How it was run: as §1

[16] = system: CP185; assay: as above; settings: P. falciparum in erythrocytes, SYBR Green DNA, 72 h; series mostly up to 12.8 µM
How it was run: as §1

[17] = system: CP191; assay: as above; settings: P. falciparum in erythrocytes, SYBR Green DNA, 72 h; series mostly up to 12.8 µM
How it was run: as §1

[18] = system: CP192; assay: as above; settings: P. falciparum in erythrocytes, SYBR Green DNA, 72 h; series mostly up to 12.8 µM
How it was run: as §1

[19] = system: CP194; assay: as above; settings: P. falciparum in erythrocytes, SYBR Green DNA, 72 h; series mostly up to 12.8 µM
How it was run: as §1

[20] = system: CP201; assay: as above; settings: P. falciparum in erythrocytes, SYBR Green DNA, 72 h; series mostly up to 12.8 µM
How it was run: as §1

[21] = system: CP203; assay: as above; settings: P. falciparum in erythrocytes, SYBR Green DNA, 72 h; series mostly up to 12.8 µM
How it was run: as §1

[22] = system: CP211; assay: as above; settings: P. falciparum in erythrocytes, SYBR Green DNA, 72 h; series mostly up to 12.8 µM
How it was run: as §1

[23] = system: CP215; assay: as above; settings: P. falciparum in erythrocytes, SYBR Green DNA, 72 h; series mostly up to 12.8 µM
How it was run: as §1

[24] = system: CP217; assay: as above; settings: P. falciparum in erythrocytes, SYBR Green DNA, 72 h; series mostly up to 12.8 µM
How it was run: as §1

[25] = system: CP237; assay: as above; settings: P. falciparum in erythrocytes, SYBR Green DNA, 72 h; series mostly up to 12.8 µM
How it was run: as §1

[26] = system: CP238; assay: as above; settings: P. falciparum in erythrocytes, SYBR Green DNA, 72 h; series mostly up to 12.8 µM
How it was run: as §1

[27] = system: CP247; assay: as above; settings: P. falciparum in erythrocytes, SYBR Green DNA, 72 h; series mostly up to 12.8 µM
How it was run: as §1

[28] = system: CP250; assay: as above; settings: P. falciparum in erythrocytes, SYBR Green DNA, 72 h; series mostly up to 12.8 µM
How it was run: as §1

[29] = system: CP252; assay: as above; settings: P. falciparum in erythrocytes, SYBR Green DNA, 72 h; series mostly up to 12.8 µM
How it was run: as §1

[30] = system: CP256; assay: as above; settings: P. falciparum in erythrocytes, SYBR Green DNA, 72 h; series mostly up to 12.8 µM
How it was run: as §1

[31] = system: CP260; assay: as above; settings: P. falciparum in erythrocytes, SYBR Green DNA, 72 h; series mostly up to 12.8 µM
How it was run: as §1

[32] = system: CP262; assay: as above; settings: P. falciparum in erythrocytes, SYBR Green DNA, 72 h; series mostly up to 12.8 µM
How it was run: as §1

With Nc1nc(NC2CC2)c2ncn([C@H]3C=C[C@@H](CO)C3)c2n1 the outcome [1] was “inactive”, the Potency [2] was “inactive” and the Potency [3] was 11.4 µM (active). The outcome [4] was “inactive”, the Potency [5] was “inactive” and the Potency [6] was “inactive”. For the same compound, the outcome [7] was “inactive”, the Potency [8] was “inactive” and the activity, negative = inhibition ([9]; parasite line A) was 8.14%. For the same compound, the activity, negative = inhibition ([9]; parasite line B) was 1.25%, the Potency [10] was “inactive” and the Potency [11] was “inactive”. The Potency [12] was “inactive”, the Potency [13] was “inactive” and the Potency [14] was “inactive”. The Potency [15] was “inactive”, the Potency [16] was “inactive” and the Potency [17] was “inactive”. The Potency [18] was “inactive”, the Potency [19] was “inactive” and the Potency [20] was “inactive”. For the same compound, the Potency [21] was “inactive”, the Potency [22] was “inactive” and the Potency [23] was “inactive”. For the same compound, the Potency [24] was “inactive”, the Potency [25] was “inactive” and the Potency [26] was “inactive”. For the same compound, the Potency [27] was “inactive”, the Potency [28] was “inactive” and the Potency [29] was “inactive”. The Potency [30] was “inactive”, the Potency [31] was “inactive” and the Potency [32] was “inactive”.
